# Assay outcomes (PubChem BioAssay)
# Sampled rows, rich in hits. Any-hit rate of the full collection: about 3%.
# EWS-Fli block: EWS/Fli-driven NR0B1 reporter inhibitors, primary screen, A673 cells, NR0B1 luciferase, luminescence, MLPCN library; 350,000 compounds, 0.67% hits; AID 651661, 2012; inhibition, % at 12.6 µM; viability-normalised;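 active = mean inhibition of at least 50% after viability correction, with every replicate also passing that limit; inconclusive = mean reaches 50% but only one of two replicates passes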;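 note: firefly luciferase signal divided by Alamar Blue viability fluorescence both relative to DMSO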
# Shn3 3UTR inh: reduction of Shn3 3'UTR firefly luciferase signal, primary screen, Schnurri-3 inhibitor project, cell-based, Clone20 osteoblasts, set 2. Clone20 osteoblast Shn3 3'UTR firefly luciferase, 24 h. inhibition, % at 12.5 µM. 360,000 compounds, 0.52% hits;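 active = mean inhibition of at least 75% with every replicate also reaching 75%; inconclusive = mean inhibition at least 75% but some replicate below; inactive = mean inhibition below 75%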;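 note: 0% = median of neutral control wells and 100% = pilot-screen positive control compound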
# Peg3 prom inh: Peg3 promoter-driven luciferase inhibitors, primary screen, cell-based, HeLa, luciferase luminescence; HeLa PEG-Prom luciferase reporter, overnight; 360,000 compounds, 1.7% hits; inhibition, % at 20 µM;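 active = inhibition of at least 50% at 20 µM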
# ABHD5-PLIN5 inh: ABHD5-PLIN5 interaction inhibitors, primary screen, cell lysate, split luciferase complementation, luminescence. Perilipin-5 (Homo sapiens) + 1-acylglycerol-3-phosphate O-acyltransferase ABHD5 (Homo …. Split G. princeps luciferase complementation, 4 h. inhibition, % at 4 µM. 360,000 compounds, 0.78% hits. AID 602281, 2012;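 active = inhibition above the mean inhibition across every tested compound plus 3 SD, cut at about 22% in these data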;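 note: 0% = DMSO only wells and the 100% control is not disclosed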
# Target sequence (Q00G26 whole entry, looked up): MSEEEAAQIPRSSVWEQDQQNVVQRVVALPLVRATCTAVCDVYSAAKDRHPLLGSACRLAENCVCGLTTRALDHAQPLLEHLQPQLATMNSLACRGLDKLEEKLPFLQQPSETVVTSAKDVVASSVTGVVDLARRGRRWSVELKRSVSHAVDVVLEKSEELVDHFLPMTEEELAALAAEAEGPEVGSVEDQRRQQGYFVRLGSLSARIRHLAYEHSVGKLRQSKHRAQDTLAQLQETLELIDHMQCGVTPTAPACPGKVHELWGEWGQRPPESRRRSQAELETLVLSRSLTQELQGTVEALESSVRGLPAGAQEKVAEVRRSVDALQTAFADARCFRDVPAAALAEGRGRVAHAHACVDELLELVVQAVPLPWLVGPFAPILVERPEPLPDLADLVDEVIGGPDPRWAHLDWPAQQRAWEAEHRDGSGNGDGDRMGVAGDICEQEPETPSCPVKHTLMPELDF
# Target sequence (Q8WTS1 whole entry, looked up): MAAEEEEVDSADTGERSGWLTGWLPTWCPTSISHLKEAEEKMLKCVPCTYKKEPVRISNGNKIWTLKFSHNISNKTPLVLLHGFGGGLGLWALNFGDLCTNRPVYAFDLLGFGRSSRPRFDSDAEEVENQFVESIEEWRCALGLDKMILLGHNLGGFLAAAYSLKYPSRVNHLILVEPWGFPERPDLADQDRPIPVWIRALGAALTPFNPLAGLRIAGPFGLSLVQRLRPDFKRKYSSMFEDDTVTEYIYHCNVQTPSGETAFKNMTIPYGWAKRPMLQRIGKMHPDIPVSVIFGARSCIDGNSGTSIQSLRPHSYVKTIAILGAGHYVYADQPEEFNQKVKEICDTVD
# TRPM1 prom inh: inhibitors of MITF-dependent TRPM1 promoter reporter, primary screen, cell-based, SK-MEL-5, single point, luciferase | SK-MEL-5 TRPM1 promoter luciferase, 24 h | AID 488899, 2010 | 330,000 compounds, 0.83% hits | inhibition, % at 12.5 µM;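 active = mean inhibition across replicates of 60% or more, whatever share of single replicates reaches that level; inconclusive = some that reach 60%, reason not given; inactive = mean inhibition across replicates below 60%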
# PAX8 reporter: inhibitors of PAX8-driven TPO luciferase reporter, primary screen, RMG-I cells, single concentration; AID 652154, 2013; SteadyGlo, 24 h; 360,000 compounds, 1.2% hits; inhibition, % at 12.6 µM;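 active = mean replicate inhibition at least 60% with every replicate also reaching 60%; inconclusive = only one of the two criteria is met; inactive = mean below 60% and not all replicates reaching 60%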;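 note: luciferase light reporting Pax8 driven TPO promoter activity; plate controls were median of neutral control wells for no effect and mitoxantrone controls for full effect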
# ABHD5 PLIN5 conf: ABHD5-PLIN5 interaction inhibitors, confirmation, biochemical, luminescence; shares compounds with ABHD5-PLIN5 inh; inhibition, % at 4 µM; 2,200 compounds, 67% hits; in the data active = inhibition above about 23%;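 note: 0% = DMSO vehicle wells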
# HNF4 split-luc: HNF4 dimerization inhibitors, counter-screen for ABHD5-PLIN5 interaction inhibitor project, biochemical, split-luciferase complementation, luminescence; AID 651674, 2012; 2,200 compounds, 77% hits; shares compounds with ABHD5-PLIN5 inh; inhibition, % at 4 µM;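 active = mean inhibition across replicate wells exceeding the computed hit threshold, cut at about 13% in these data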;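 note: light from luciferase halves that rejoin when HNF4 fusion proteins dimerize; 0% = DMSO only wells and the 100% control is not given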
# * marks the source's active call; other numbers are inactive results; ? = inconclusive; · = not tested or not shown; ! = repeats disagree.
SMILES,EWS-Fli block,Shn3 3UTR inh,Peg3 prom inh,ABHD5-PLIN5 inh,TRPM1 prom inh,PAX8 reporter,ABHD5 PLIN5 conf,HNF4 split-luc
C[C@@H]1CN([C@@H](C)CO)C(=O)c2cc(NS(=O)(=O)c3ccccc3)ccc2O[C@@H](C)CCCCO[C@H]1CN(C)C(=O)Nc1ccc(C(F)(F)F)cc1,-7,·,·,·,·,-14,·,·
O=C1C=C(C2OC(CO)C(O)C2O)C(=O)N1 (stereo not given),-3,16,-6,68*,6,·,48*,104*
CN(C)CCOCCOc1ccc(Cl)cc1C(C)(C)C,12,14,18,23*,-2,11,10,1
CCOC(=O)c1cnc2c(C)cccc2c1NCc1ccco1,·,15,-14,24*,7,·,4,8
O=C(c1cnc(N2CCN(c3ncccn3)CC2)c2ccccc12)N1CCN(c2ccccn2)CC1,·,33,28,8,9,27,·,·
NC(CO)c1csc(NC(=O)Nc2cccc(Cl)c2)n1 (stereo not given),-21,-11,-3,5,·,1,·,·
CC1(C)CC(=O)C(C(C2=C(O)CC(C)(C)CC2=O)c2ccc(O)c([N+](=O)[O-])c2)=C(O)C1,4,-4,14,24*,-8,23,73*,57*
CCOC(=O)C(C(=O)OCC)C(Nc1ccc(Br)cc1)c1ccccc1 (stereo not given),·,-21,11,26*,-1,16,11,52*
O=C(NCC[C@@H]1CC[C@H](NS(=O)(=O)c2cccc(F)c2)[C@@H](CO)O1)C1CCC1,-2,·,·,·,·,-11,·,·
CS(=O)(=O)c1ncc(Cl)c(C(=O)Nc2ccc(OC(F)F)cc2)n1,·,93*,102*,75*,73*,·,89*,103*
CCc1ccccc1NC(=O)CN(C)Cc1c(O)ccc2ccccc12,8,10,7,24*,11,8,46*,88*
CCCN(C)C[C@@H]1Oc2ncc(Br)cc2C(=O)N([C@@H](C)CO)C[C@@H]1C,4,·,·,·,·,·,·,·
N#C/C(=C\c1ccc(N2CCOCC2)o1)c1nc2ccccc2[nH]1,·,17,-41,24*,-2,·,29*,51*
COc1ccc(OC(=O)N2C/C(=C/c3ccccc3)C(=O)/C(=C\c3ccccc3)C2)cc1,48,19,105*,75*,86*,11,104*,107*
CC[C@@H]1CC=C[C@H]2[C@H]1C(=O)N(Cc1ccccc1)[C@H]2c1ccoc1,·,14,88*,24*,17,·,37*,35*
C[C@H]1CN([C@@H](C)CO)C(=O)CCCn2nncc2CO[C@@H]1CN(C)S(=O)(=O)c1ccc(F)cc1,2,·,·,·,·,·,·,·
O=C(NCc1ccccc1)C(c1ccccc1F)n1c(=O)c(-c2ccco2)nc2ccccc21 (stereo not given),-14,·,·,67*,·,-4,69*,32*
COc1ccc(C(=O)/C(=C\c2ccco2)N2C=CC=CC2=C(C#N)C#N)cc1,·,97*,104*,80*,96*,·,97*,102*
CC(C)NC(=O)N(C)C[C@H]1OCc2ccccc2-c2c(n(C)c3ccccc23)C(=O)N([C@H](C)CO)C[C@H]1C,6,·,·,·,·,·,·,·
CC(=O)/C=C1/C(=O)Nc2ccccc21,28,29,22,44*,28,17,71*,81*
COC(=O)C[C@@H]1C[C@H]2c3cc(NC(=O)c4cccnc4)ccc3O[C@H]2[C@@H](CO)O1,-5,·,·,·,·,12,·,·
COC(=O)C1=C(C)N(Cc2cccc(C(F)(F)F)c2)C(=NCc2ccc(OC)cc2)NC1c1ccccc1 (stereo not given),27,·,·,·,·,17,·,·
COc1ccc(NC(=O)C(c2cccc3ccccc23)n2c(=O)c(-c3ccco3)nc3ccccc32)cc1 (stereo not given),3,·,·,26*,·,14,23*,3
O=C(CC(Nc1ccc(F)cc1)C(=O)O)c1ccccc1 (stereo not given),·,-88,-243,43*,-33,·,38*,89*
CCCCCNC(=O)C(c1ccncc1)n1c(=O)c(-c2ccco2)nc2ccccc21 (stereo not given),-18,·,·,58*,·,-10,35*,15*
SMILES,EWS-Fli block,Shn3 3UTR inh,Peg3 prom inh,ABHD5-PLIN5 inh,TRPM1 prom inh,PAX8 reporter,ABHD5 PLIN5 conf,HNF4 split-luc
N#C[C@H]1[C@H](c2ccc(C#Cc3ccccc3F)cc2)[C@H](CO)N1C(=O)C1CCCC1,1,·,·,·,·,·,·,·
N#Cc1ccc(/C=C/C(=O)c2ccco2)cc1,4,-23,29,63*,-2,3,93*,95*
O=C1CN(Cc2ccc(F)cc2)C[C@H]2[C@@H](c3ccc(-c4ccccc4F)cc3)[C@@H](CO)N12,0,·,·,·,·,21,·,·
O=C(NCc1ccncc1)C1Cc2c(-c3ccc(Cl)cc3)ccnc2O1 (stereo not given),-2,-5,23,9,·,6,·,·
CC(=O)NC(C)c1ccc(Cl)c(Cl)c1 (stereo not given),·,-12,5,-3,6,·,·,·
Cc1ccc(NCC(O)C(O)C(O)CO)cc1C (stereo not given),·,-57,-21,-3,10,·,·,·
N#C/C(=C/c1cccc(O)c1)C(=O)NCc1ccc(Cl)cc1,10,-5,-11,24*,-5,8,64*,55*
COc1ccc(C2CC(=O)C(CS(=O)(=O)c3ccccc3)C(=O)C2)cc1 (stereo not given),3,3,-2,42*,7,5,53*,102*
C[N+](C)(C)CCC(=O)N1C/C(=C/c2ccccc2)C(=O)/C(=C\c2ccccc2)C1,58*,9,77*,92*,3,-30,100*,100*
O=C(N/N=C/C=C/c1ccccc1[N+](=O)[O-])c1cccs1,-14,-12,-52,-3,-6,-1,·,·
O=C(/C=C/c1ccc(O)c(O)c1)c1ccc(S(=O)(=O)N2CCCCCC2)cc1,·,63,31,32*,9,24,70*,67*
